Source: PubChem BioAssay AID1159580 (chemical genetic matrix, 2015)
Where “and” joins values, the source holds several entries; their conditions need not be identical. Identical values can stand only once. Screen size: about 5,500 compounds; about 2,000 (36%) were called active. Not shown: some 18% with an inconclusive outcome. Cut-off read from the data, not from the text of the source: active = normalized growth mostly below about 0.91 (no sharp cut-off); inconclusive = no clear call, values can overlap the other calls; inactive = mostly above about 0.92. Some of the results follow.

Assay: chemical genetic growth profiling, strain panel (AID 1159580);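 note: tested at 20 µM; growth read once vehicle control cultures reached saturation at 30 °C; 1 = growth at the plate median or of vehicle wells; lower values mean less growth of the strain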
Details: S. cerevisiae deletion strains, growth OD

Measured: normalized growth

NS(=O)(=O)c1cc2c(cc1Cl)NCNS2(=O)=O
inactive: locus YAL013W, strain DEP1, active compounds read low 1.01 | locus YAL021C, strain ccr4, active compounds read low 1 | locus YAL026C, strain drs2, active compounds read low 1.01 | locus YAL030W, strain snc1, active compounds read low 1 | locus YAL040C, strain CLN3, active compounds read low 1.01 | locus YBL061C, strain skt5, active compounds read low 0.995 | locus YBR009C, strain hhf1, active compounds read low 0.996 | locus YBR021W, strain FUR4, active compounds read low 0.994 | locus YBR023C, strain chs3, active compounds read low 0.984 | locus YBR171W, strain sec66, active compounds read low 0.997 | locus YBR229C, strain ROT2, active compounds read low 1 | locus YBR231C, strain swc5, active compounds read low 0.976 | locus YBR279W, strain paf1, active compounds read low 0.999 | locus YCL011C, strain gbp2, active compounds read low 1 | locus YCL016C, strain dcc1, active compounds read low 0.971 | locus YCL029C, strain bik1, active compounds read low 0.996 | locus YCL061C, strain MRC1 (second series), active compounds read low 1.01 | locus YCL061C, strain MRC1, active compounds read low 0.999 | locus YCL069W, strain vba3, active compounds read low 0.993 | locus YCR088W, strain abp1, active compounds read low 0.995 | locus YDL005C, strain med2, active compounds read low 0.984 | locus YDL035C, strain GPR1, active compounds read low 1.02 | locus YDL040C, strain nat1, active compounds read low 1 | locus YDL074C, strain BRE1, active compounds read low 0.989 | locus YDL101C, strain DUN1, active compounds read low 1.01 | locus YDL134C, strain PPH21, active compounds read low 1.01 | locus YDL185W, strain tfp1, active compounds read low 0.998 | locus YDL192W, strain arf1, active compounds read low 0.999 | locus YDR001C, strain nth1, active compounds read low 0.996 | locus YDR069C, strain doa4, active compounds read low 1.03 | locus YDR101C, strain arx1, active compounds read low 1.03 | locus YDR137W, strain rgp1, active compounds read low 0.97 | locus YDR159W, strain sac3, active compounds read low 1 | locus YDR162C, strain NBP2, active compounds read low 1.01 | locus YDR195W, strain ref2 0.982 | locus YDR297W, strain sur2, active compounds read low 1 | locus YDR318W, strain mcm21, active compounds read low 0.991 | locus YDR334W, strain swr1, active compounds read low 1 | locus YDR335W, strain msn5, active compounds read low 1 | locus YDR363W, strain ESC2, active compounds read low 1.02 | locus YDR388W, active compounds read low 0.993 | locus YDR392W, strain spt3, active compounds read low 0.962 | locus YDR502C, strain sam2, active compounds read low 0.994 | locus YEL003W, strain gim4, active compounds read low 1.01 | locus YEL037C, strain rad23, active compounds read low 0.992 | locus YEL061C, strain CIN8 (second series), active compounds read low 0.991 | locus YEL061C, strain CIN8, active compounds read low 1 | locus YER002W, strain NOP16, active compounds read low 0.996 | locus YER015W, strain faa2, active compounds read low 0.983 | locus YER016W, strain bim1, active compounds read low 1.01 | locus YER110C, active compounds read low 0.998 | locus YER111C, strain swi4, active compounds read low 0.992 | locus YER155C, strain BEM2 (second series), active compounds read low 1.02 | locus YER155C, strain BEM2, active compounds read low 1.01 | locus YER167W, strain BCK2, active compounds read low 1 | locus YFR010W, strain ubp6, active compounds read low 1 | locus YGL078C, strain dbp3, active compounds read low 0.997 | locus YGL086W, strain mad1, active compounds read low 0.999 | locus YGL167C, strain pmr1, active compounds read low 1 | locus YGL173C, strain kem1, active compounds read low 0.996 | locus YGL227W, strain vid30, active compounds read low 0.996 | locus YGL240W, strain doc1, active compounds read low 1 | locus YGL248W, strain PDE1, active compounds read low 1 | locus YGL253W, strain hxk2, active compounds read low 1 | locus YGR078C, strain PAC10, active compounds read low 1.01 and 0.993 | locus YGR135W, strain pre9, active compounds read low 0.984 | locus YGR229C, strain SMI1, active compounds read low 1.01 | locus YGR252W, strain gcn5, active compounds read low 0.969 | locus YHR013C, strain ard1, active compounds read low 0.999 | locus YHR027C, strain rpn1, active compounds read low 0.99 | locus YHR030C, strain SLT2, active compounds read low 1.01 and 0.971 | locus YHR079C, strain IRE1 (second series), active compounds read low 0.996 | locus YHR079C, strain IRE1, active compounds read low 0.962 | locus YHR094C, strain hxt1, active compounds read low 0.993 | locus YHR129C, strain ARP1, active compounds read low 1 | locus YHR142W, strain chs7, active compounds read low 0.994 | locus YHR200W, strain rpn10, active compounds read low 1 | locus YIL066C, strain RNR3, active compounds read low 1.01 | locus YIL073C, strain SPO22, active compounds read low 1.01 | locus YIL125W, strain kgd1, active compounds read low 0.996 | locus YIR030C, strain dcg1, active compounds read low 1 | locus YJL092W, strain hpr5, active compounds read low 1 | locus YJL095W, strain BCK1 (second series), active compounds read low 1 | locus YJL095W, strain BCK1, active compounds read low 1.01 and 0.976 | locus YJL115W, strain asf1, active compounds read low 1.01 | locus YJL129C, strain trk1, active compounds read low 1 | locus YJL134W, strain LCB3, active compounds read low 1.01 | locus YJL154C, strain vps35, active compounds read low 0.995 | locus YJL164C, strain tpk1, active compounds read low 0.995 | locus YJL166W, strain qcr8, active compounds read low 0.999 | locus YJL168C, strain set2, active compounds read low 0.993 | locus YJL187C, strain SWE1 (second series), active compounds read low 1.01 | locus YJL187C, strain SWE1, active compounds read low 0.998 | locus YJR043C, strain POL32, active compounds read low 1.02 | locus YJR066W, strain TOR1, active compounds read low 0.937 | locus YJR075W, strain HOC1, active compounds read low 1.01 | locus YKL009W, strain mrt4, active compounds read low 1.01 | locus YKL068W, active compounds read low 1 | locus YKL085W, strain MDH1 (second series), active compounds read low 0.994 | locus YKL085W, strain MDH1, active compounds read low 0.994 | locus YKL160W, strain elf1, active compounds read low 0.988 | locus YKL190W, strain CNB1, active compounds read low 1.01 | locus YKR001C, strain vps1, active compounds read low 1.01 | locus YKR026C, strain gcn3, active compounds read low 0.997 | locus YKR091W, strain srl3, active compounds read low 0.997 | locus YLL001W, strain dnm1, active compounds read low 0.98 | locus YLL026W, active compounds read low 1 | locus YLL041C, strain sdh2, active compounds read low 0.997 | locus YLR027C, strain aat2, active compounds read low 1.01 | locus YLR039C, strain RIC1, active compounds read low 0.936 | locus YLR058C, strain SHM2, active compounds read low 0.989 | locus YLR102C, strain apc9, active compounds read low 0.993 | locus YLR113W, strain HOG1, active compounds read low 0.989 | locus YLR221C, strain rsa3, active compounds read low 0.963 | locus YLR258W, strain gsy2, active compounds read low 0.996 | locus YLR262C, strain YPT6 (second series), active compounds read low 0.992 | locus YLR262C, strain YPT6, active compounds read low 1.01 | locus YLR268W, strain sec22, active compounds read low 0.991 | locus YLR320W, strain mms22, active compounds read low 0.998 | locus YLR330W, strain CHS5, active compounds read low 1.01 | locus YLR342W, strain FKS1 (second series), active compounds read low 1.02 | locus YLR342W, strain FKS1, active compounds read low 1 | locus YLR357W, strain rsc2, active compounds read low 1.01 | locus YLR370C, strain arc18, active compounds read low 0.983 | locus YLR371W, strain rom2, active compounds read low 1 | locus YLR384C, strain iki3, active compounds read low 0.996 | locus YLR418C, strain cdc73, active compounds read low 0.978 | locus YML016C, strain PPZ1, active compounds read low 1.01 | locus YML032C, strain rad52, active compounds read low 1 | locus YML120C, strain ndi1, active compounds read low 0.978 | locus YML124C, strain tub3, active compounds read low 0.999 | locus YMR058W, strain fet3, active compounds read low 0.998 | locus YMR078C, strain ctf18, active compounds read low 0.993 | locus YMR125W, strain sto1, active compounds read low 1 | locus YMR129W, active compounds read low 0.995 | locus YMR205C, strain PFK2, active compounds read low 0.992 | locus YMR223W, strain ubp8, active compounds read low 0.985 | locus YMR231W, strain pep5, active compounds read low 0.996 | locus YMR263W, strain SAP30, active compounds read low 1.01 | locus YMR307W, strain GAS1, active compounds read low 0.999 | locus YNL067W, strain RPL9B, active compounds read low 1.01 | locus YNL071W, strain lat1, active compounds read low 1 | locus YNL128W, strain TEP1, active compounds read low 1.02 | locus YNL153C, strain GIM3, active compounds read low 1.01 and 1.02 | locus YNL175C, strain NOP13, active compounds read low 1.02 | locus YNL183C, strain NPR1, active compounds read low 0.956 | locus YNL197C, strain WHI3, active compounds read low 1 | locus YNL209W, strain ssb2, active compounds read low 0.998 | locus YNL224C, strain SQS1, active compounds read low 0.996 | locus YNL233W, strain BNI4, active compounds read low 1.01 | locus YNL248C, strain rpa49, active compounds read low 1.01 | locus YNL250W, strain rad50, active compounds read low 0.987 | locus YNL271C, strain bni1, active compounds read low 0.991 | locus YNL298W, strain CLA4, active compounds read low 1 | locus YNL307C, strain MCK1, active compounds read low 0.999 | locus YNL322C, strain KRE1 (second series), active compounds read low 0.993 | locus YNL322C, strain KRE1, active compounds read low 1 and 1.01 | locus YNR049C, strain mso1, active compounds read low 1 | locus YNR052C, strain pop2, active compounds read low 0.999 | locus YOL006C, strain TOP1, active compounds read low 1.03 | locus YOL012C, strain htz1 0.74 | locus YOL147C, strain pex11, active compounds read low 0.993 | locus YOR001W, strain rrp6, active compounds read low 1.04 | locus YOR061W, strain CKA2, active compounds read low 1 | locus YOR069W, strain VPS5, active compounds read low 1.01 | locus YOR070C, strain gyp1, active compounds read low 0.994 | locus YOR080W, strain dia2, active compounds read low 1 | locus YOR083W, strain WHI5 (second series), active compounds read low 0.981 | locus YOR083W, strain WHI5, active compounds read low 0.988 | locus YOR106W, strain vam3, active compounds read low 1.01 | locus YOR136W, strain idh2, active compounds read low 0.997 | locus YOR144C, strain elg1, active compounds read low 0.994 | locus YOR184W, strain ser1, active compounds read low 0.994 | locus YOR231W, strain MKK1, active compounds read low 0.972 | locus YOR265W, strain rbl2, active compounds read low 0.997 | locus YOR270C, strain vph1, active compounds read low 1.03 | locus YOR290C, strain snf2, active compounds read low 0.956 | locus YOR316C, strain cot1, active compounds read low 0.996 | locus YPL051W, strain arl3, active compounds read low 1 | locus YPL055C, strain LGE1, active compounds read low 1.02 | locus YPL078C, strain atp4, active compounds read low 0.994 | locus YPL106C, strain sse1, active compounds read low 0.979 | locus YPL240C, strain hsp82, active compounds read low 1 | locus YPL241C, strain CIN2, active compounds read low 1.01 | locus YPL256C, strain CLN2, active compounds read low 0.986 | locus YPR119W, strain clb2, active compounds read low 0.992 | locus YPR141C, strain kar3, active compounds read low 1 | locus YPR163C, strain tif3, active compounds read low 0.994 | locus YPR167C, strain met16, active compounds read low 1 | strain wtn01, active compounds read low 0.984
